The results in this text go back to PubChem BioAssay AID2314 (National Center for Advancing Translational Sciences (NCATS), 2010).

Structures are written as SMILES. Screen size: about 300,000 compounds; about 37,000 (12%) were called active. This is one part of a sample in which actives are shown more often than they occur. Unmarked numbers belong to inactive results. Rule as the data show it: active = max response mostly above about 13% (no sharp cut-off); inactive = mostly below about 14%.

The nature of the experiment: Cycloheximide Counterscreen for Small Molecule Inhibitors of Shiga Toxin. Also: read at 38.3 µM for the half of the compounds with a filed dose; 0% is about no effect. Conditions: cell reporter, cycloheximide protein synthesis inhibition counterscreen; stronger effect = higher value. (In general: A counterscreen serves to expose hits that act by an unwanted route or on another target.)
`CCOc1ccc(NC(=O)COc2ccc(C(=O)NC3CCCc4ccccc43)cc2OC)cc1` (centres undefined): the max response is -1.56%.

As to `Cc1nn(C)c(Cl)c1CN1CCC(n2nccc2NC(=O)C2CCCC2)CC1`, the max response is -0.568%.

Turning to `CSc1ncccc1C(=O)Nc1nc2ccc(F)cc2s1`, the max response is 53.4% (active).

With `CCOCCCNC(=O)C(NC(=O)c1ccc(=O)[nH]c1)c1ccc(C)cc1` (centres undefined), the max response was -5.76%.

Take `CC(C(=O)Nc1ccc(O)c(C(=O)O)c1)N1C(=O)/C(=C/c2cccs2)SC1=S` (centres undefined): the max response was -1.39%.

Regarding `Cc1cccc(NC(=O)C(C)N2C(=O)C3C4CC(C(Br)C4Br)C3C2=O)c1` (centres undefined), the max response was -1.4%.

With `CCn1cc(C(=O)Nc2cc(C)ccc2C)c(=O)c2ccc(C)nc21`, the max response was 7.8%.

As to `Cc1ccc(S(=O)(=O)NC(=O)c2cccc(C)c2)cc1`, the max response is 13.6%.

For the molecule `COc1ccc(OC)c(NC(=S)N2CCc3ccccc3C2)c1`, the max response was 9.77%.

`Oc1ccc(-c2[nH]ncc2-c2nc3ccccc3s2)c(O)c1`: the max response is 10.7%.

Consider `Cc1cc(S(=O)(=O)Nc2ccc(C(=O)NCC(c3ccco3)N3CCCC3)cc2)ccc1F` (centres undefined), for which the max response was 0.909%.

In the case of `CC(C)c1ccc(-c2nn[nH]n2)cc1`, the max response is 23% (active).

Regarding `COc1cc(OC)c(C(=O)NCc2ccc3c(c2)OCO3)cc1OC`, the max response is -1.06%.

For `COc1cccc2cc(-c3cc(=O)oc4cc(C)c(O)cc34)oc12`, the max response is 8.46%.

As to `CC1C/C(=N/NC(=O)c2cccs2)CC(C)(C)C1` (centres undefined), the max response is 32.2% (active).

Regarding `CC1CCCCN1C(=O)Cn1c(=O)oc2cc(S(=O)(=O)N3CCCCC3)ccc21` (centres undefined), the max response is -1.34%.

Consider `Cc1ccc2nc(-c3ccccn3)cc(C(=O)Nc3ccc4c(c3)OCO4)c2c1`, for which the max response was 20.8%.

Regarding `O=C(NC(=S)Nc1cccc2c(O)cccc12)c1cccc(Br)c1`, the max response was -1.87%.

As to `O=C(O)c1cc([N+](=O)[O-])c(Nc2cccc3ccccc23)c([N+](=O)[O-])c1`, the max response was -2.68%.

Turning to `COc1ccc(C2C(C(=O)N3CCN(c4ccc(OC)cc4)CC3)c3ccccc3C(=O)N2C)cc1` (centres undefined), the max response is -3.17%.

Take `O=C(Cc1cccs1)N1CCCC(c2nc(-c3ccc(S(=O)(=O)N4CCCC4)cc3)no2)C1` (centres undefined): the max response was -2.82%.

In the case of `CCOc1ccc(C(=O)Nc2cccc(SC)c2)cc1`, the max response was 43.4% (active).

For the molecule `CCCc1ccc(OCCNC(=O)c2ccccc2Br)cc1`, the max response was 16.2% (active).

Turning to `Cc1c(CC(=O)N2CCN(C(=O)C3COc4ccccc4O3)CC2)c(=O)oc2c(O)c(O)ccc12` (centres undefined), the max response is -3.9%.

With `CC1CCN(C(=O)c2ccccc2NC(=O)Cc2ccccc2)CC1`, the max response is 18.5%.

Turning to `Cc1ccccc1CNC(=O)CCC(=O)N1Cc2ccccc2Oc2ncccc21`, the max response was -2.36%.

For the molecule `Fc1ccccc1COc1ccccc1CNCc1ccncc1`, the max response was -2.19%.

In the case of `Cc1cccc2sc(N(CCCN(C)C)C(=O)CCS(=O)(=O)c3ccccc3)nc12`, the max response was 8.46%.

Regarding `Oc1ccc(-c2c(-c3ccccc3)nn3c(C(F)(F)F)cc(C(F)(F)F)nc23)cc1`, the max response is -7.49%.

Turning to `COc1ccc(CNc2ccc3c(c2)CCC3)cc1OC`, the max response is 28.7% (active).

In the case of `Cc1ccc(-c2c(C)n([O-])c3c([n+]2=O)CCC3)cc1`, the max response was 2.58%.

As to `Cc1ccc(NC(=O)CSc2sc3c(O)cc(=O)[nH]c3c2C#N)cc1C`, the max response was -5.26%.

On to `CN(c1cccc(NC(=O)Nc2ccc(Cl)cc2)c1)S(C)(=O)=O`, for which the max response was 36.6% (active).

As for `O=C(Nc1ccccc1F)c1ccc(Cn2cc(Br)cn2)cc1`, the max response was 27.6% (active).

For `NC(=O)Cc1ccc2c(c1)[nH]c1ccccc12`, the max response is 4.3%.

Take `COc1cc(/C=N/NC(=O)c2ccc(N3CCCC3=O)cc2)ccc1O`: the max response was 36% (active).

Take `COc1ccc(NC(=O)CN2C(=O)CSc3ccc(S(=O)(=O)N4CCC(C)CC4)cc32)cc1`: the max response is 9.42%.

As for `CCc1ccc(NC(=O)N[C@H](C(=O)O)C(C)CC)cc1` (some centres undefined), the max response is 9.38%.

For `COc1cccc(N(CC(=O)Nc2cccc(F)c2)S(C)(=O)=O)c1`, the max response was -5.13%.

Take `O=C(CCSc1ccccc1)NCCSc1ccccn1`: the max response was -3.74%.

With `Cc1ccc(C(=O)NNC(=O)c2cc3cc4ccccc4nc3s2)cc1`, the max response was -2.84%.

As for `Cc1ccnc(NC(=O)c2ccco2)n1`, the max response is 10.2%.

As for `COCCCNc1nc2c(-c3cccc(C)c3)nnn2c2ccc(Cl)cc12`, the max response was 11.5% (active).

As to `O=c1c(-c2ccccc2Cl)c[nH]n1-c1ccccc1`, the max response is 8.14%.

As to `CCOc1cc(CN2CCN(C(=O)CC(C)C)CC2)ccc1OC`, the max response is -2.09%.

In the case of `Cn1ccnc1SCC(=O)Nc1ccc2c(c1)OCCO2`, the max response is 18%.

In the case of `CC(NC(=O)COc1cccnc1[N+](=O)[O-])c1ccc(Cl)cc1Cl` (centres undefined), the max response was -5.73%.

Consider `CCOC(=O)c1ccc(-c2ccc(C(=O)Nc3cccnc3)o2)cc1`, for which the max response was 32.1% (active).

For the molecule `Cc1ccc2cccc(S(=O)(=O)N3CCN(c4ccccc4F)CC3)c2n1`, the max response was -1.96%.

Turning to `C/C(=N\Nc1nc(Nc2ccccc2)nc(N2CCOCC2)n1)c1cccs1`, the max response was 14.5%.

As to `O=C(CNC(=O)c1ccccc1)NCC(=O)OCC(=O)c1ccccc1`, the max response is -5.87%.

On to `CC/C(=N\NC(=O)c1ccccc1O)c1c(O)n(Cc2ccccc2)c(=O)[nH]c1=O`, for which the max response is 23% (active).

As for `Cc1cccc(NC(=S)NC(=O)c2ccc(Br)o2)c1`, the max response is 34.5% (active).

With `Cc1ccccc1-n1c(C)cc(/C=N/NC(=O)c2ccc(CN3CCOCC3)cc2)c1C`, the max response was 1.39%.

In the case of `CS(=O)(=O)N1CCN(CC(=O)NC2CCCC2)CC1`, the max response is 2.24%.

With `Cc1cc(C)n2nc(CNS(=O)(=O)c3c(F)c(F)c(F)c(F)c3F)nc2n1`, the max response is 1.02%.

Consider `O=C(NC1CC1)c1ccc2c(c1)NC(=O)c1ccccc1S2`, for which the max response is 0.906%.

For `Cc1cccc(OCC(=O)Nc2ccc(C(=O)O)cc2NC(=O)COc2cccc(C)c2)c1`, the max response is 2.91%.

Turning to `CCC(=O)N1c2ccccc2NC2=C(C(=O)CCC2)C1c1ccco1` (centres undefined), the max response is -5.4%.

Take `Cn1c(=O)c(C(=O)Nc2ncccn2)c(O)c2ccccc21`: the max response is 17.3% (active).

Take `CC1(C)CC(=O)C/C(=N\NC(=O)c2cccs2)C1`: the max response is 1.56%.

Take `COc1ccc(/C=C/C(=O)NC(=S)N2CCCC(C(N)=O)C2)cc1` (centres undefined): the max response was 12.7%.

Take `O=C(NCc1ccccc1)c1onc(CSc2nc3ccccc3[nH]2)c1C(=O)NCc1ccccc1`: the max response is -0.0609%.

As for `COC(=O)c1ccc(CN2C(=O)NC(c3ccccc3)(c3ccccc3)C2=O)o1`, the max response was -8.22%.

Take `O=C(NCCN1CCN(C(=O)c2cccc([N+](=O)[O-])c2)CC1)C(=O)NCc1ccc(Cl)cc1`: the max response is 1.34%.

As for `C/C=C(\C)C(=O)NCCN1C2=NC[C@H](Cc3ccc(O)cc3)N2C[C@@H]1Cc1ccc(OC)cc1`, the max response was 0.212%.

In the case of `Cc1ccc(OCC(=O)Nc2ccc(-c3nc4ncccc4o3)cc2)cc1`, the max response was -0.121%.

As to `CCCC(=O)N1CCC(CCC(=O)NC2CC2)CC1`, the max response was 10.7%.

Turning to `CN(C)/N=C/c1cc(Cl)cc([N+](=O)[O-])c1O`, the max response was -1.13%.

Take `C/C(=N\NC(=O)c1cc2c(s1)CCC(C)C2)c1cccnc1` (centres undefined): the max response is 19.2% (active).

For the molecule `O=C1NCC(=O)N(Cc2ccccc2)/C1=C/c1ccccc1`, the max response is -7.39%.

With `COc1ccc2nc(NC(=O)[C@@H]3CCCN3C(=O)c3cccs3)sc2c1`, the max response was 15.2% (active).

Consider `O=C(Cc1ccccc1)NC(=S)Nc1ccc(N2CCCCC2)cc1`, for which the max response was 20.2%.

As to `CC(C)CC(=O)N/C(N)=N/c1nc2ccccc2s1`, the max response was 44.8% (active).

Turning to `COc1ccccc1N1CCN(S(=O)(=O)CCNC(=O)c2ccc(OC(C)C)cc2)CC1`, the max response is -4.03%.

Regarding `CCCCn1nc(C(=O)Nc2ccc(S(=O)(=O)Nc3ncccn3)cc2)c2ccccc2c1=O`, the max response was -8.36%.

Turning to `O=C(Oc1ccc(F)cc1)N1CCOCC1`, the max response is -1.5%.

Consider `COc1ccc(NC(=O)C(CC(C)C)NC(=O)C2CCC(C)CC2)cc1` (centres undefined), for which the max response was 6.1%.

With `O=C(NCc1ccco1)c1ccc([N+](=O)[O-])cc1Cl`, the max response was -2.66%.

As for `CC(C)=CCN1CCN(Cc2ccc(Oc3ncccn3)cc2)CC1CCO` (centres undefined), the max response is -1.38%.

Consider `COc1ccc(-c2nc3ccccc3n2CCC(C)C)cc1OC`, for which the max response is -2.09%.

On to `O=C(NCc1ccc2c(c1)OCO2)C(=O)NCC1OCCN1S(=O)(=O)c1ccc(F)cc1` (centres undefined), for which the max response is 0.524%.

For the molecule `CCOC(=O)c1cnc(SCc2nc(N)nc(Nc3ccc(OC)cc3)n2)nc1N`, the max response was 19.8%.

Take `COc1cccc(CNS(=O)(=O)c2csc(C(N)=O)c2)c1`: the max response is -4.05%.

`Cc1nn(-c2ccccc2)c(NC(=O)c2cccs2)c(-c2ccc(Cl)cc2)c1=O`: the max response was -4.56%.

Take `CCOC(=O)c1sc(NC(=O)c2sc(C)nc2C)nc1C`: the max response was 10.2%.

On to `FC(F)(F)c1cnc(Oc2ccccc2-c2nnc(-c3ccc(Cl)cc3)o2)c(Cl)c1`, for which the max response was 13.8% (active).

Regarding `COc1ccc(/C(N)=N/OC(=O)CCCc2ccccc2)cc1`, the max response was 44.3% (active).

Regarding `CC(=O)c1cccc(S(=O)(=O)N2CCC(n3nnc4cc(F)ccc43)CC2)c1`, the max response is -0.975%.

`COc1cc([C@H](Cc2ccccc2)NC(C)=O)oc(=O)c1`: the max response is -1.33%.

For the molecule `O=C(CN1CCN(c2ccccn2)CC1)NC1CCCCC1`, the max response is 9.34%.

On to `c1ccc(CCc2nc(-c3ccncc3)no2)cc1`, for which the max response is 30.3% (active).

Turning to `Cc1ccc(Cn2nnc3c(=O)[nH]c(C4CCN(S(=O)(=O)/C=C/c5ccccc5)CC4)nc32)cc1`, the max response was -2.92%.

In the case of `C=CCc1cccc(/C=N/NC(=O)COc2ccc(-n3cnnn3)cc2)c1O`, the max response was 7.64%.
